Source: PubChem (National Center for Advancing Translational Sciences (NCATS))
Pin1 inh: blocks the human prolyl isomerase Pin1; Potency, µM (highest dose often 115 µM), inactives show at the highest dose activity, negative = inhibition, hits mostly inhibitors; Pin1 FP peptide displacement, HiFluor488, 10 min; Q13526; 0.009% of 390,000 active; AID 504891; active means well fitted inhibition curve with a large enough effect in the polarisation, with a control signal flat, not every such curve was filed as active; inconclusive means small, poorly fitted or top-dose-only effect, or effect the other way, or a change in a side signal; inactive means no such curve, though single readings can be large or run the other way; the % refers to the polarisation; further: on the % scale 0 is the no-effect control and ±100 the full control effect
Target sequence (Q13526 whole entry, looked up): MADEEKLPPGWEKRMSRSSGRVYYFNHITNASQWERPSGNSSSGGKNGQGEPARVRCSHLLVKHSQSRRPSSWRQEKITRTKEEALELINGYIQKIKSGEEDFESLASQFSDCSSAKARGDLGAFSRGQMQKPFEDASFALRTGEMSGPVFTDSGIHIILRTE
Nrf2 activator: activators of Nrf2 (ARE) signaling; Potency, µM (doses to about 46.1 µM), without a hit: at the highest dose activation, actives largely listed as activators; AREc32 ARE-luciferase reporter (MCF7-derived line), luminescence, 24 h; 0.31% of 410,000 active; further: % of control where 0% means no effect; nearly all actives have a fitted effect of over 65% in size
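ARE activation measured as luciferase luminescence (Steady-Glo, 30 min RT) in AREc32_Fluc cells after 24 hr compound exposure at 37 deg C, 5% CO2; cells seeded overnight at 1000/well in OPTI-MEM, 5% FBS.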
Nrf2 inh: blocks Nrf2 signaling; A549 ARE-Fluc reporter, luciferase luminescence, 18-24 h; Potency, µM (titrated, usually from 46 µM), inactives show at the top dose activity change, negative = inhibition, actives largely listed as inhibitors; 2.1% of 360,000 active; AID 504444; further: on the % scale 0 is the no-effect control and ±100 the full control effect; nearly all actives have a fitted effect of over 60% in size
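Nrf2 activity is the BugLite luminescence, read 15 min after reagent at room temperature, following CellTiter-Fluor cytotoxicity readout (30 min, 37C). Compound titrations were applied for 18-24 h to 5000 A549 ARE_Fluc cells/well in 5% FBS OPTI-MEM.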
A549 viability: counter-screen for Nrf2 inhibitors: cytotoxicity in A549 cells | A549 ARE-Fluc cells, CellTiter-Fluor viability, 18-24 h | Potency, µM (series often up to 46 µM), for the others: top-dose activity change, negative = cytotoxicity, actives largely listed as inhibitors | 0.16% of 390,000 active | AID 504648; further: on the % scale 0 is the no-effect control and ±100 the full control effect
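A549 ARE-Fluc cells in 5% FBS OPTI-MEM, 5000 cells/well, rested 2 h then exposed to compounds in concentration-response for 18-24 h at 37 °C. Viability by CellTiter-Fluor fluorescence (Ex 405/Em 525) after 30 min; luciferase luminescence (BugLite, 15 min, RT) read afterwards.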
* hit, by the source's call; ? = inconclusive; nt = no result shown; [ ] = dose if it differs, or a comment. Sampled rows, rich in hits. Any-hit rate of the full collection: about 2.2%. Unless noted, the call rests on the fitted dose curve; in most records, active means well fitted curve in the direction sought with a large enough effect; inconclusive means small, poorly fitted or top-dose-only effect, or another doubt; inactive means no such curve, though single readings can be large; an effect the other way counts as inactive or inconclusive. Potency means the concentration at half of the fitted maximal effect.

SMILES	Pin1 inh	Nrf2 activator	Nrf2 inh	A549 viability
CCN(CC(=O)Nc1c(F)cccc1F)C(=O)c1cccc(S(=O)(=O)N2CCCc3ccccc32)c1	-0.1%	-0.1%	25.9µM*	?
NS(=O)(=O)c1ccc(NC(=O)CN2CCN(c3ccc(F)cc3)CC2)cc1	2.1%	0.4%	nt	7.8%
Fc1ccc(N2CCN(c3ncnc4c3nnn4Cc3ccccc3Cl)CC2)cc1	-4.1%	-0.9%	13µM*	2.1%
CNC(=S)N(CCc1c(C)[nH]c2ccc(OC)cc12)Cc1cc(OC)c(OC)c(OC)c1	3.0%	0.4%	-14.4%	0.3%
O=C(Nc1ccc(CN2CCOCC2)cc1)c1ccc(Cl)cc1	-9.4%	4.4%	?	-18.4%
Cc1ccc(C)c(N2CCN(C(=O)COc3cc(=O)n(C)c4ccccc34)CC2)c1	-0.6%	1.8%	?	nt
CCc1nnc(NC(=O)CCC(=O)N2CCN(CCOc3ccc(C)cc3)CC2)s1	-10.2%	-0.8%	20.6µM*	-11.6%
CCC(C(=O)NC1CCCCC1)N(Cc1cccs1)C(=O)CCC(=O)Nc1cc(C)on1 (stereo not given)	-0.8%	-0.1%	8.2µM*	-14.1%
CCc1nnc(NC(=O)c2ccc(S(=O)(=O)N3CCCC(C)C3)cc2)o1 (stereo not given)	3.5%	-1.2%	?	-15.8%
COc1ccc(CNC(=O)[C@H](C)N2C(=O)N3CCc4c([nH]c5ccccc45)[C@@]3(C)C2=O)cc1OC	2.6%	0.6%	16.4µM*	-2.3%
CC(=O)O[C@]1(C(C)=O)CC[C@H]2[C@@H]3C=C(Cl)C4=CC(=O)CC[C@]4(C)[C@H]3CC[C@@]21C	5.7%	11.0%	?	1.2%
CCNC(=S)N1CCN(c2ccc([N+](=O)[O-])cc2)CC1	9.2%	-0.4%	?	?
COc1ccc(NC(=O)C(OC(=O)CNC(=O)c2ccccc2)c2ccccc2)c(C)c1 (stereo not given)	-2.1%	nt	26.1%	-1.4%
O=C(Cc1cccs1)N/N=C/C=C/c1ccco1	-17.1%	12.6µM*	13.3%	12.1%
CCCc1cc(=O)n2[nH]cc(-c3ccc(Cl)cc3)c2n1	0.8%	-0.2%	20.6µM*	?
Cc1ccc(NC(=O)O/N=C/c2c(C)nn(C(C)(C)C)c2C)cc1Cl	10.7%	-3.3%	0.326µM*	1.3%
CCc1ccc(C(=O)NC2=NC(c3cc(OC)ccc3OC)CC(=O)N2)cc1 (stereo not given)	0.9%	-1.1%	15.1%	-0.5%
CCS(=O)(=O)c1ncc(Cl)c(C(=O)N2CCN(c3cccc(Cl)c3)CC2)n1	21.1%	-5.7%	23.1µM*	?
C#CC(=O)N(c1cccc(OC)c1)C(C(=O)NC1CCCC1)c1cccs1 (stereo not given)	?	-1.7%	16.4µM*	-14.8%
Cc1cc([N+](=O)[O-])ccc1NCc1ccccc1	3.2%	4.4%	18.4µM*	?
COc1ccc(-c2nc3cc(NC(=O)Cc4ccc(OC)c(OC)c4)ccc3o2)cc1	0.4%	0.6%	14.6µM*	?
COc1ccc(NC(=O)c2cccc(OC(=S)N3CCOCC3)c2)cc1	2.1%	3.7%	?	3.6%
COc1ccc(CCNC(=O)c2nc(SCc3ccc(C)cc3)ncc2Cl)cc1OC	1.4%	4.1%	?	-2.3%
COc1ccc(-c2nc3cc(NC(=O)Cc4ccc(Cl)cc4)ccc3o2)cc1OC	15.6%	-0.1%	23.1µM*	?
O=S(=O)(c1ccc(Br)cc1)N1CCN(c2nc(-c3cccs3)nc3ccccc23)CC1	-2.8%	nt	-2.0%	-0.3%
SMILES	Pin1 inh	Nrf2 activator	Nrf2 inh	A549 viability
Cc1[nH]c2ccc(C(=O)N3CCN(c4cccc(Cl)c4)CC3)cc2c1C	5.5%	-0.9%	?	?
O=C(N/N=C/C(Br)=C\c1ccccc1)c1n[nH]c2c1CCC2	4.0%	14.1µM*	?	-8.6%[1.84 µM]
CC(=O)OC1(C(C)=O)CCC2C3CC(C(F)(F)F)C4=CC(=O)CCC4(C)C3CCC21C (stereo not given)	-0.6%	7.08µM*	-14.1%	-6.0%
Cc1ccc([C@H]2C(C(=O)O)=CC[C@@H](c3cccs3)N2S(=O)(=O)c2ccc(C)cc2)cc1	-3.2%	2.2%	25.9µM*	?
O=C(Nc1ccc(NC(=S)NC(=O)c2ccccc2Cl)cc1)c1cccc(Cl)c1	-2.2%	4.8%	18.4µM*	2.2%
O=C(CCS(=O)(=O)c1cccs1)Nc1ccc(C(=O)Nc2ccccc2F)cc1	9.6%	2.7%	14.5%	4.5%
CCc1nn(CC(=O)Nc2c(C)cc(C)cc2C)c(=O)c2cc3sccc3n12	-5.0%	0.3%	16.6%	13.6%
